# Source: PubChem BioAssay
# In the library only some 2.5% were active in any assay of this set; here they are far more common.
# Efflux pump mplx: inhibitors of Candida efflux pumps in yeast, primary screen, S. cerevisiae, Nile Red, multiplex; S. cerevisiae Candida pump triplex; inhibition, % at 10 µM; 330,000 compounds, 0.44% hits;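 active = plate passing quality check with inhibition over a set limit, or well fluorescence over plate mean plus 4 SD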;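 note: Nile Red retained in pooled yeast measured as flow cytometry median fluorescence; 0% = buffer negative control and 100% = Enniatin B positive control; higher means more Nile Red kept so more efflux inhibition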
# AI-2 QS mod: Vibrio harveyi AI-2 quorum sensing modulators, primary screen, JMH597 strain, luminescence/OD600 ratio. AID 2094, 2009. Vibrio harveyi JMH597 AI-2 luminescence/OD600 ratio, 9 h; stronger effect = lower value; strain lacks LuxN and CqsS sensors; 0 = neutral-control median. 300,000 compounds, 0.4% hits. activity change, % at 7.5 µM; in the data active = activity change below about -75%, passing the limit was not always enough;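 note: luminescence divided by OD600 gain over 9 h not by final OD600 alone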
# V-ATPase pHluor: regulators of yeast V-ATPase proton pumping, primary screen, pHLuorin cytosolic pH fluorescence. response, % at 10 µM. 350,000 compounds, 0.37% hits. S. cerevisiae. AID 504577, 2011; in the data active = response mostly above about 7.3%, no sharp cut-off; inactive = mostly below about 5.4%; note: actives read high
# Mot1-301 SUMO: yeast Mot1-301 growth rescue at high temperature, primary screen, SUMOylation pathway inhibitor project, S. cerevisiae, ATP luminescence, 38.5C; AID 2716, 2010; 320,000 compounds, 1% hits; S. cerevisiae Mot1-301 growth rescue; percent above DMSO median, 100 means doubled; growth rescue, % at 18.8 µM;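 active = every valid replicate shows activation above 250% relative to neutral control wells; inactive = the rest, any valid replicate at or below 250%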;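 note: OY570 slx delta 5 strain wells were the positive control but not used for scaling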
# ATG4B inhibitor: ATG4B protease inhibitors, primary screen, biochemical, fluorescence, uHTS; Cysteine protease ATG4B (Homo sapiens), Q9Y4P1; ATG4B cleavage of LC3-PLA2, NBD-HPC fluorescence, 1 h; inhibition, % at 8.33 µM; 340,000 compounds, 0.51% hits; AID 504462, 2011; in the data active = inhibition above about 40%
# Target sequence (Q9Y4P1 whole entry, looked up): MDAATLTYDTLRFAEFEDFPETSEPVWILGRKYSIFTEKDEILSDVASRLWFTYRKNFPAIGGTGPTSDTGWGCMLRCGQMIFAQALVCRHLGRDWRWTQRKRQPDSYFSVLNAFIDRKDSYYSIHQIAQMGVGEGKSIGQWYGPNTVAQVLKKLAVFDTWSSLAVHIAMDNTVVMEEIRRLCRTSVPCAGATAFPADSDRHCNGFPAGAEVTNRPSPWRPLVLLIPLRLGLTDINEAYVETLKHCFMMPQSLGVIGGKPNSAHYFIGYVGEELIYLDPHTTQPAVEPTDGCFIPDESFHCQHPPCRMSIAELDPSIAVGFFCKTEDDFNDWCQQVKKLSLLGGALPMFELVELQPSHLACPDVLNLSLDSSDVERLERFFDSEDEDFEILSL
# Yeast Mot1 SUMO: growth restoration of Mot1-301 yeast on galactose, dose response, SUMO pathway inhibitor project, whole organism, S. cerevisiae, ATP luminescence, cherry-picked samples | shares compounds with Mot1-301 SUMO | S. cerevisiae Mot1-301 galactose growth, 24 h; -100 = growth of slx-deleted rescue strain | growth activity, percent, % at 42 µM | 2,300 tested, under 10 active | AID 493004, 2010;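 active = Signal drops as the depositor expects, and the fitted half-maximal dose is no more than ten times the top valid tested dose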;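 note: more negative values mean stronger growth rescue toward the control strain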
# * hit, by the source's call; . = not tested or not shown; + = active, no number; [ ] = another dose, or the depositor's remark.
SMILES,Efflux pump mplx,AI-2 QS mod,V-ATPase pHluor,Mot1-301 SUMO,ATG4B inhibitor,Yeast Mot1 SUMO
Cc1ccc2c(c1)N(CC(=O)NCCCN1CCN(C)CC1)C(=O)CO2,0,4,-1,634*,6,0
CN1C(=O)C(O)(CC(=O)c2ccccc2O)c2cc(Br)ccc21 (stereo not given),0,30,5,-9,-13,0
Cc1ccc2oc(C(=O)N(C)Cc3ccon3)c(C)c2c1,0,11,0,-7,-2,.
COC(=O)C12CCC3(SCCS3)C(C(=O)OC)(CCC13SCCS3)C2,-1,17,-5,523*,-4,0
CCCn1c(SC(C)C(=O)NCC2CCCO2)nc2sc(CC)cc2c1=O (stereo not given),0,54,0,466*,0,1
CCN(CC)C(=O)CSc1nnc(SCc2ccc(Cl)cc2)s1,0,8,4,510*,-4,0
COc1ccc(NC(=O)CSc2nccc(C)n2)cc1,0,26,2,+,-5,0
COc1cc(S(=O)(=O)NC2CCCC2)c(OC)cc1C,0,50,0,435*,2,0
O=C(c1cc2nc(-c3cccs3)cc(C(F)(F)Cl)n2n1)N1CCCc2ccccc21,0,15,-2,-5,25,.
COc1cccc(NC(=O)c2ccc(NC(=O)C(C)(C)C)cc2)c1,1,11,1,10,0,.
COc1cc(CN2CCCC(CO)(Cc3cccc(Cl)c3)C2)cc2c1OCO2 (stereo not given),0,-9,2,+,-4,1
CCC(C)(C(=O)NC1CCCC1)N(C(=O)c1ccccn1)c1ccc(C)cc1 (stereo not given),0,22,-2,653*,-16,0
COc1ccc(Cl)cc1NC(=O)C1(c2cccs2)CCOCC1,0,19,9,0,-5,.
COc1ccc(/C=C(/C#N)S(=O)(=O)c2ccc(C)cc2)cc1,0,17,3,+,21,0[21 µM]
CC1(OC(=O)CCc2ccccc2)C(=O)C=C2C=C(c3ccc(C#N)cc3)N(CCN3CCOCC3)C=C2C1=O (stereo not given),0,21,3,-19,-16,.
Cc1nc2ccc(S(=O)(=O)NC(CC(C)C)C(=O)O)cc2s1 (stereo not given),0,28,-1,+,-2,0
Cc1ccc(C(=O)Nc2ccc3c(c2)OCCO3)c(Cl)c1,0,28,-4,408*,1,-1
CC(C)C(=O)Nc1cccc(COc2ccccc2CN(Cc2ccccc2)C(=O)OC(C)(C)C)c1,.,.,-1,.,.,.
CCOC(=O)c1cc(C)n(Cc2cccc(OC)c2OC)c1C,0,1,0,58,2,.
O=C(Nc1ccc2[nH]c(=O)[nH]c2c1)c1c(F)c(F)c(F)c(F)c1F,0,25,2,613*,-6,0
CC(=O)c1ccc(C(=O)N2CCCC(N3CCN(c4ccc(F)cc4)CC3)C2)s1 (stereo not given),1,35,3,508*,1,0
COc1cc([C@@H]2CC=C(C(=O)O)[C@H](c3ccccc3F)N2S(=O)(=O)c2ccc(C)cc2)cc(OC)c1OC,0,.,14,662*,5,-1
Cc1ccc(CC(=O)O/N=C(\N)c2cccc([N+](=O)[O-])c2)cc1,0,-30,-5,448*,-6,0
O=c1c2ccccc2ncn1-c1ccc(Cl)cc1Cl,0,-1,-1,747*,-10,1
CSc1nc2ccc(S(=O)(=O)N3CCCC3)cc2s1,1,24,5,505,3,.
SMILES,Efflux pump mplx,AI-2 QS mod,V-ATPase pHluor,Mot1-301 SUMO,ATG4B inhibitor,Yeast Mot1 SUMO
O=C(Cc1cccc2ccccc12)N/N=C/c1ccc(Sc2nc3ccccc3s2)o1,0,10,3,1,-18,.
COc1ccc(OC)c(NC(=O)C2CCN(S(=O)(=O)c3cccs3)CC2)c1,0,25,-3,-2,1,.
CNC(=O)c1ccccc1NC(=O)c1c(O)c2c([nH]c1=O)CCCC2,0,.,4,522*,-9,0
COc1ccc(C(=O)NCCNC(C)=O)cc1S(=O)(=O)NCc1ccc(Cl)cc1,0,35,-1,6,1,.
COc1ccccc1NC(=O)CSc1nnc(CC(=O)Nc2ccccc2F)n1C,0,20,6,-6,-13,.
Nc1nc(-c2ccccc2)nc(-c2ccccc2O)n1,0,-5,0,-2,-5,.
CCc1ccc(CCC(=O)Nc2ccc(OC)cc2)o1,0,-69,0,143,-10,.
c1ccc(-c2nc(NCc3ccco3)c3ccccc3n2)nc1,0,42,-4,505*,-9,0
CC(=O)Oc1ccc(C)cc1-n1nc2ccccc2n1,0,2,-3,-3,-9,.
CC(C)CC(OC(=O)c1ccco1)C(=O)NC1CCCC1 (stereo not given),1,6,2,6,2,.
CCc1cc2c(NCCO)ncnc2s1,0,16,1,+,-14,0
Cc1cc(=O)oc2cc(Oc3ccc(C(N)=O)cc3[N+](=O)[O-])ccc12,0,18,1,-17,26,.
O=C(O)C(=Cc1ccccc1[N+](=O)[O-])c1ccc2c(c1)OCO2,.,.,-4,.,.,.
O=C(Cc1ccccc1)Nc1ncnc2c1C(c1ccccc1)c1c(ccc3ccccc13)O2 (stereo not given),0,.,2,126,-11,.
CC(C)=CC(=O)N1CCCC(N2CCN(c3ccc(F)cc3)CC2)C1 (stereo not given),0,-7,5,+,2,-1
COc1ccc(NS(=O)(=O)c2ccc(C(=O)N3CCC(C)CC3)cc2)cc1,0,.,3,7,8,.
N#Cc1c2ccc([N+](=O)[O-])cc2[n+]([O-])n1-c1ccccc1,0,.,28*,384*,.,-1
N#Cc1ccsc1NC(=O)COc1ccc(-c2nnco2)cc1,0,3,1,5,8,.
CC(=O)c1cc(C)ccc1OC(=O)c1ccco1,0,4,-1,429*,7,1
CCCCn1c(N)c(N(CC(C)C)C(=O)CSc2nnc(-c3ccc(Cl)cc3)o2)c(=O)[nH]c1=O,0,0,-1,-2,-9,.
